Assay outcomes (PubChem BioAssay)
In the library only some 3% were active in any assay of this set; here they are far more common.
PPC-1+TRAIL kill: kills PPC-1 cancer cells in the presence of TRAIL. PPC-1 cells + TRAIL, ATPLite viability luminescence. cell killing (% activity), % at 4 µM or 5 µM. 220,000 compounds, 0.41% hits;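 active = cell killing above 50% in the first pass at 4 µM, then a duplicate retest at 5 µM averaging 50% or more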;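 note: plate controls were cells with TRAIL plus DMSO for no effect and medium-only wells lacking cells for full effect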
TRAIL sens C8: sensitizes caspase-8 expressing cells to TRAIL; 360,000 compounds, 1% hits; NB7+C8 cells + TRAIL, ATPlite viability luminescence; inhibition (viability loss, TRAIL sensitization), % at 10 µM; AID 624354;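 active = compounds causing at least 50% loss of cell viability in the single-dose screen, relative to plate controls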
SENP7 block: SENP7 protease inhibition; inhibition, % at 5 µM; recombinant SENP7, Z-RLRGG-aminoluciferin luminescence, 40 min; Q9BQF6; 330,000 compounds, 1.5% hits;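 active = inhibition above about 50% at the single test dose, limit read from the data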;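 note: plate controls were DMSO with enzyme for no effect and no enzyme buffer wells for full effect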
Target sequence (Q9BQF6 706-1050 limits assumed): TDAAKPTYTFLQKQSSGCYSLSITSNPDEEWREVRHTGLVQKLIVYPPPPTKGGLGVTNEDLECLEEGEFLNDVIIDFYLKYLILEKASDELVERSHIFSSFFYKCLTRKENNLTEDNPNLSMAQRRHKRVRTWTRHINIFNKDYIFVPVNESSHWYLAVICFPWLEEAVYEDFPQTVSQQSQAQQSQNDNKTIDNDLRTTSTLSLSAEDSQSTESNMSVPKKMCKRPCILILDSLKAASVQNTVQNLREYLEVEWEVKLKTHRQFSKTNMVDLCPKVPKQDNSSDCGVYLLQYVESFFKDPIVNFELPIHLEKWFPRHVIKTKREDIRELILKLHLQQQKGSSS
SENP8 block-1: SENP8 protease inhibition; purified SENP8, Z-RLRGG-aminoluciferin cleavage, luminescence; 330,000 compounds, 1.2% hits; Q96LD8; inhibition, % at 10 µM; in the data active = inhibition above about 50%
Target sequence (Q96LD8 whole entry, looked up): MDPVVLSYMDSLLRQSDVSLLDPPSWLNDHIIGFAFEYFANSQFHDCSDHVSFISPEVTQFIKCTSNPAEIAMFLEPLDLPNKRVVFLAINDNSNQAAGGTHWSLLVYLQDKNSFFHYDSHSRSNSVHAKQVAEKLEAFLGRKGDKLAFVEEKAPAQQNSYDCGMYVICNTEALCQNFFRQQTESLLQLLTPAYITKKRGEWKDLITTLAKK
SENP8 block-2: blocks human SENP8 cleavage of Nedd8 substrate | 360,000 compounds, 0.64% hits | Q96LD8 | recombinant SENP8, Nedd8 substrate fluorescence | inhibition, % at 20 µM; in the data active = inhibition mostly above about 40%, no sharp cut-off; inactive = mostly below about 27%
SENP6 inh: SENP6 protease inhibition; Q9GZR1; Recombinant SENP6 catalytic domain, aminoluciferin luminescence; inhibition, % at 10 µM; 330,000 compounds, 1.8% hits; AID 2599;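 active = inhibition above about 50% at the single tested dose, limit read from the data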;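 note: plate controls were DMSO wells with enzyme for no effect and DMSO wells lacking enzyme for full effect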
The depositor's hits bear a star.

Screening COc1ccc(C(=O)Nc2ccc3c(c2)C(=O)c2ccccc2C3=O)cc1OC returned PPC-1+TRAIL kill -11, TRAIL sens C8 -11, SENP7 block 6, SENP8 block-1 5, SENP8 block-2 20 and SENP6 inh -12.
COc1cc(C(=O)O/N=C(\N)c2cccc([N+](=O)[O-])c2)cc(OC)c1OC was read as PPC-1+TRAIL kill 15, TRAIL sens C8 12, SENP7 block 2, SENP8 block-1 3, SENP8 block-2 24 and SENP6 inh -19.
Screening O=C(CN1C(=O)NC(CCc2ccccc2)C1=O)Nc1cccc(Br)c1 (stereo unspecified) returned TRAIL sens C8 -17, SENP7 block -4, SENP8 block-1 -2, SENP8 block-2 7 and SENP6 inh 0.
For CC(=O)Nc1ccc(CNc2nc(NC(C)C)nc3cc(-c4ccccc4)sc23)cc1 the results were TRAIL sens C8 31 and SENP8 block-2 -332.
`CCN(CC)CCN1C(=O)/C(=C\c2ccc(Cl)c([N+](=O)[O-])c2)SC1=Nc1ccc(OC)cc1` gave TRAIL sens C8 89*, SENP7 block 3, SENP8 block-1 27, SENP8 block-2 14 and SENP6 inh 37.
CCc1cccc(NC(=O)Nc2ccc3c(c2)OCO3)c1 was read as PPC-1+TRAIL kill 7, TRAIL sens C8 1, SENP7 block 8, SENP8 block-1 -6, SENP8 block-2 5 and SENP6 inh 9.
Screening CCc1nnc(NC(=O)CSc2ccc(-c3nc4ccc(C)cc4[nH]3)cn2)s1 returned PPC-1+TRAIL kill 24, TRAIL sens C8 54*, SENP7 block 11, SENP8 block-1 -8, SENP8 block-2 -251 and SENP6 inh 3.
Screening COc1cccc(C2c3cc4c(cc3OC(N3CCOCC3)C2C)OCO4)c1O (stereo unspecified) returned TRAIL sens C8 13 and SENP8 block-2 5.
For COc1ccc(C(=O)Nc2ccccc2C(=O)Nc2ccncc2)cc1 the results were TRAIL sens C8 65*, SENP7 block 5, SENP8 block-1 0, SENP8 block-2 -342 and SENP6 inh 8.
`Cc1cccc(NC(=O)c2nc[nH]c2C(=O)N(C)Cc2ccccc2)c1` gave TRAIL sens C8 -14, SENP7 block 9, SENP8 block-1 3, SENP8 block-2 13 and SENP6 inh -2.
`COc1ccc(-c2cc(C(=O)OCC(=O)Nc3ccc4c(c3)OCO4)c3ccccc3n2)cc1` gave PPC-1+TRAIL kill 31, TRAIL sens C8 56*, SENP7 block 3, SENP8 block-1 -11, SENP8 block-2 -403 and SENP6 inh 5.
Screening COc1ccc(-c2ccc(-c3nnn(CC(=O)N4CCOCC4)n3)cc2)cc1 returned PPC-1+TRAIL kill 0, TRAIL sens C8 52*, SENP7 block 22, SENP8 block-1 -18, SENP8 block-2 -18 and SENP6 inh -11.
For N#CC1=C2SCN(Cc3ccco3)CN2C(=O)CC1c1c(F)cccc1Cl (stereo unspecified) the results were PPC-1+TRAIL kill 10, TRAIL sens C8 5, SENP7 block 6, SENP8 block-1 11, SENP8 block-2 36* and SENP6 inh 0.
For Nc1nn(-c2ccccc2)c(N)c1N=Nc1ccccc1F the results were PPC-1+TRAIL kill 16, TRAIL sens C8 21, SENP7 block 29, SENP8 block-1 -10, SENP8 block-2 34 and SENP6 inh 36.
Cn1cc(C(=O)Nc2ccc3c(c2)CCC3)cn1 was read as PPC-1+TRAIL kill 40, TRAIL sens C8 10, SENP7 block -9, SENP8 block-1 -13, SENP8 block-2 -1 and SENP6 inh -24.
Screening Cc1cccc(NS(=O)(=O)c2ccc3c(c2)Cc2cc(S(=O)(=O)Nc4cccc(C)c4C)ccc2-3)c1C returned PPC-1+TRAIL kill 8, TRAIL sens C8 60* and SENP8 block-2 12.
Screening COc1ccc2nc(NN=C(C)c3ccccn3)cc(C)c2c1 returned TRAIL sens C8 69* and SENP8 block-2 -79.
Screening Cc1cc(C)cc(COc2ccc3c(C)c(CC(=O)O)c(=O)oc3c2C)c1 returned TRAIL sens C8 -8, SENP7 block -4, SENP8 block-1 -3, SENP8 block-2 -299 and SENP6 inh -9.
`COc1ccc(NC(=O)c2cc3ccccc3cc2OC)cc1OC` gave TRAIL sens C8 3, SENP7 block 0, SENP8 block-1 -2, SENP8 block-2 6 and SENP6 inh 2.
For CCCc1nn(C)c(C(=O)Nc2cccc(Cl)c2)c1Cl the results were PPC-1+TRAIL kill 51*, TRAIL sens C8 -3, SENP7 block 3, SENP8 block-1 -1, SENP8 block-2 16 and SENP6 inh -1.
For C(=Nc1cccc2c(N=Cc3ccco3)cccc12)c1ccco1 the results were PPC-1+TRAIL kill -9, TRAIL sens C8 -3, SENP7 block 30, SENP8 block-1 72*, SENP8 block-2 -396 and SENP6 inh 86*.
For CCOC(=O)c1ccc(NC(=O)c2nc(S(=O)(=O)Cc3ccccc3)ncc2Cl)cc1 the results were TRAIL sens C8 78*, SENP7 block 7, SENP8 block-1 -6, SENP8 block-2 14 and SENP6 inh -11.
CCn1cc(C(=O)NCc2ccco2)c(=O)c2cc(S(=O)(=O)N3CC(C)CC(C)C3)ccc21 (stereo unspecified) was read as PPC-1+TRAIL kill 55*, TRAIL sens C8 83*, SENP7 block -7, SENP8 block-1 -9, SENP8 block-2 1 and SENP6 inh -9.
Screening O=C(Nc1ccc(N=Nc2ccccc2)cc1)c1ccccc1Cl returned PPC-1+TRAIL kill 14, TRAIL sens C8 -2, SENP7 block 2, SENP8 block-1 -23, SENP8 block-2 51* and SENP6 inh -2.
Screening Oc1ccc(/C=N/N(c2ccccc2)c2ccccc2)c(O)c1O returned TRAIL sens C8 5, SENP7 block 5, SENP8 block-1 10, SENP8 block-2 32* and SENP6 inh 12.
`Cc1ccccc1-c1nc(-c2ccc(NC(=O)c3ccc(Br)o3)cc2)no1` gave PPC-1+TRAIL kill -15, TRAIL sens C8 -7, SENP7 block 2, SENP8 block-1 13, SENP8 block-2 -6 and SENP6 inh 28.
O=c1c2[nH]c3ccc(F)cc3c2ncn1C1CCCCC1 was read as PPC-1+TRAIL kill 14, TRAIL sens C8 51*, SENP7 block -7, SENP8 block-1 -9, SENP8 block-2 -117 and SENP6 inh 0.
For C/C(=N\OC(=O)c1c(-c2ccccc2Cl)noc1C)c1ccncc1 the results were PPC-1+TRAIL kill 14, TRAIL sens C8 -10, SENP7 block 4, SENP8 block-1 1, SENP8 block-2 1 and SENP6 inh 0.
COc1ccc(NC(=O)CSc2nc(N)cc(N)n2)cc1S(=O)(=O)N1CCCCC1 was read as TRAIL sens C8 -16, SENP7 block 13, SENP8 block-1 -4, SENP8 block-2 6 and SENP6 inh -5.
For CC(/C=N/NC(=O)c1ccncc1)=C\c1ccccc1 the results were PPC-1+TRAIL kill 5, TRAIL sens C8 26, SENP7 block 5, SENP8 block-1 -8, SENP8 block-2 1 and SENP6 inh -5.
For Cc1cc2nc(-c3ccc(SCC(=O)Nc4nccs4)nc3)[nH]c2cc1C the results were PPC-1+TRAIL kill 25, TRAIL sens C8 59* and SENP8 block-2 -300.
